CYP2C19 activ = cytochrome P450 2C19 (human) activation | P33261 | recombinant CYP2C19, luciferin-H EGE luminescence; hits give high values; 0 = fully inhibited enzyme, 1 = untreated enzyme | activation factor at 5 µM | 96,000 tested, under 10 active | AID 1025;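 active = activation factor of at least 2 at 5 µM in the primary screen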;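 note: 0 = wells with 2.5 mM tranylcypromine and 1 = vehicle-only wells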
sEH activator = soluble epoxide hydrolase (human) activation | activation, % at 2 µM | purified human sEH enzymatic activity, activator screen | actives 0.04% (n = 91,000); in the data active = activation above about 37%
Target sequence (P34913 whole entry, looked up): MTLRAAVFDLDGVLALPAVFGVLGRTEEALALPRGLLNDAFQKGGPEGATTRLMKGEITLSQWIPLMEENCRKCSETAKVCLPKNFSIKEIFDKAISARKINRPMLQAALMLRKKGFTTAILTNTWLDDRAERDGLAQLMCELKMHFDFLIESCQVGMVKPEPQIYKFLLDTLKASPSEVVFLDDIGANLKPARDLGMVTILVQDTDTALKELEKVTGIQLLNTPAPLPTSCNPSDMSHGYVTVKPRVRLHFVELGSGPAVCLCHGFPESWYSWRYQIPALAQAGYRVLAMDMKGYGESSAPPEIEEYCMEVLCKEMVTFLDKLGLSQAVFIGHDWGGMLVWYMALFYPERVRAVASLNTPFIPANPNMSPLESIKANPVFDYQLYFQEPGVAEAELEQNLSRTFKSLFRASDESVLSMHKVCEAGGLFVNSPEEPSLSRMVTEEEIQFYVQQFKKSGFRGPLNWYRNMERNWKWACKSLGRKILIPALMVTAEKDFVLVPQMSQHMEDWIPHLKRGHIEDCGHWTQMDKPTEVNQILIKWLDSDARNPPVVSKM
CYP2C9 inhib = inhibitors of human CYP2C9 | CYP2C9 Supersomes, luciferin-H conversion, luminescence | inhibition, % at 5 µM | actives 20% (n = 96,000) | AID 777;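 active = blocking of liver enzyme CYP2C9 beyond about 50% at 5 µM, limit read from the data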
sEH inh = inhibitors of human soluble epoxide hydrolase | P34913 | recombinant human sEH enzymatic activity assay | inhibition, % at 2 µM | actives 0.34% (n = 91,000) | AID 707; in the data active = inhibition above about 80%
CYP2C19 inhib = human CYP2C19 inhibition | actives 21% (n = 96,000) | inhibition, % at 5 µM | CYP2C19 Supersomes, luciferin-H EGE luminescence, 30 min;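 active = CYP2C19 inhibition above a set limit at 5 µM in the primary screen, cut at about 50% in these data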;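 note: plate controls were negative control wells for no effect and 2.5 mM tranylcypromine positive control for full effect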
CYP2C9 activ = increases human cytochrome P450 2C9 activity. P11712. recombinant CYP2C9, luciferin-H conversion, luminescence; hits give high values; factor 1 = untreated enzyme, 0 = blocked. activation factor at 5 µM. actives 1.4% (n = 96,000). AID 1024;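 active = activation factor of 2 or more for CYP2C9 at a 5 µM dose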;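 note: 0 = sulfaphenazole-blocked wells and 1 = vehicle-only wells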
* = called active by the depositor; . = not tested or not shown. Sampled rows, rich in hits. Any-hit rate of the full collection: about 27%.

SMILES	CYP2C19 activ	sEH activator	CYP2C9 inhib	sEH inh	CYP2C19 inhib	CYP2C9 activ
CN1CC(c2ccccc2)C2(SC(=S)N(Cc3ccco3)C2=O)C12C(=O)Nc1ccccc12 (stereo not drawn)	0	-4.8	95.3*	6.6	95.6*	0
CC(=O)OCCCN1c2ccccc2Nc2nnc(-c3ccccc3)cc21	0.4	-5.5	.	8.2	61.3*	.
COC(=O)c1ccc(Oc2nc(C(N)=O)cc(-c3ccccc3)n2)cc1	1	2.0	12.2	-4.9	4.6	0.9
CCOC(=O)N1CCN(c2c(N3CCOCC3)c(=O)c2=O)CC1	1	.	6.7	.	-1.2	0.9
CCCOc1c(Br)cc(/C=N/O)cc1OC	0.8	12.6	-6.8	-11.1	23.3	1.1
Cc1cc(C)cc(N(CC(=O)NCc2ccco2)C(=O)CCC(=O)Nc2ccccn2)c1	0.4	.	23.7	.	61.0*	0.8
CCC1CCCCN1CC(=O)Nc1cc(C)nn1-c1nc(C)cc(C)n1 (stereo not drawn)	0.5	-13.2	93.4*	15.7	52.0*	0.1
CNc1nc(Nc2ccc(C(C)=O)cc2)nc(OC(C(F)(F)F)C(F)(F)F)n1	1	2.0	22.4	-1.7	0.7	0.8
COc1ccc(CN2CCN(C(=O)c3ccco3)CC2)cc1	0.9	8.0	-16.7	-10.1	12.9	1.2
Cc1nn(Cc2ccccc2)c2c1C(c1ccc(Cl)cc1)C(C#N)=C(N)O2 (stereo not drawn)	.	-3.2	.	4.6	.	.
O=C(NCc1ccccn1)C1COc2ccccc2O1 (stereo not drawn)	0.2	.	-0.7	.	77.1*	1
COc1ccc(N2CCN(C(=O)CC(NC(N)=O)c3cccc(Oc4ccccc4)c3)CC2)cc1 (stereo not drawn)	0.4	1.9	39.0	-2.2	63.5*	0.6
CCOC(=O)N1CCC(Nc2cc(C)nc3c(-c4ccccc4OC)c(C)nn23)CC1	0.2	.	79.1*	.	84.1*	0.2
Cc1ccnc(-n2c(CCN3C(=O)c4ccccc4C3=O)nc3ccccc3c2=O)c1	0.4	-2.3	69.0*	5.2	59.9*	0.3
Cc1ccc(CN=C2Nc3ccccc3CS2)cc1	0.3	-0.3	34.9	3.1	70.9*	0.7
CCOc1ccccc1C(=O)NCc1ccc2c(c1)OCO2	0	-3.0	41.7	5.6	98.0*	0.6
O=C(CCCC(=O)N(c1ccc2c(c1)OCCO2)C(C(=O)NC1CCCCC1)c1ccc(F)cc1)Nc1ccccn1 (stereo not drawn)	0.5	-2.6	-99.7	4.6	51.7*	2*
CCOc1ccc(NC(=O)COC(=O)c2cccnc2)cc1	0.9	6.7	16.2	-5.2	12.9	0.8
COC(=O)C1CCN(CC(=O)Nc2sc3c(c2C#N)CCC3)CC1	0.8	4.4	38.0	-1.5	17.5	0.6
O=C(NCc1ccncc1)C1COc2ccccc2O1 (stereo not drawn)	0.5	-1.7	37.3	0.6	50.6*	0.6
CCNC(=O)C1(c2ccccc2)CCCC1	1	5.0	-2.6	-3.0	-4.8	1
CCCN(CC1CC1)C(=O)CSc1nnc(-c2cc(-c3cccs3)nc3ccccc23)o1	1	-1.8	55.4*	1.4	0.0	0.4
Cc1c(N=C/C=C2\N(C)c3ccccc3C2(C)C)c(=O)n(-c2ccccc2)n1C	0.3	6.4	-9.6	-9.9	73.6*	1.1
Cc1cc(N(C)C)c(C#N)c(NCc2ccccc2)n1	0.7	.	36.3	.	33.9	0.6
COc1ccc(Cc2nnc3n2N=C(c2cc4ccccc4o2)CS3)cc1OC	.	-8.1	.	10.3	.	.
SMILES	CYP2C19 activ	sEH activator	CYP2C9 inhib	sEH inh	CYP2C19 inhib	CYP2C9 activ
O=C(CN1C(=O)c2ccccc2S1(=O)=O)Nc1ccc(S(=O)(=O)N2CCCC2)cc1	0.6	-67.5	91.5*	68.5	42.5	0.1
O=S(=O)(NCC(c1ccccc1)N1CCNCC1)c1ccc(Cl)cc1 (stereo not drawn)	0.4	-8.3	5.3	6.9	60.5*	0.9
Cc1nn(-c2ccccc2)c(C)c1C(=O)OC/C(O)=C(\C#N)c1nc2ccccc2[nH]1	0.4	6.7	64.4*	-8.2	62.3*	0.4
Cc1nn(-c2ccccc2)c(-c2ccccc2)c1C(=O)O	1	2.5	30.8	-2.2	-0.8	0.7
CC(C)SCCCOc1ccc(C(C)(C)C)cc1	1	-3.9	2.9	1.1	-4.0	1
O=C(Nc1ccccc1C(F)(F)F)N1CCN(c2ccc3nncn3n2)CC1	0.7	.	71.6*	.	31.6	0.3
Cc1cc(-c2nc3ccccc3o2)c2ccccc2n1	0.5	8.1	36.7	-7.7	45.1	0.6
COc1ccc(-c2n[nH]c(C(F)(F)F)c2-c2cc3ccccc3o2)c(O)c1	0.8	15.2	90.4*	-13.4	20.2	0.1
Cc1nnc(SCc2ccon2)n1-c1ccccc1	.	1.8	.	-2.8	.	.
O=c1[nH]nc2n1CCCCC2	1	15.9	-10.3	-14.0	-2.2	1.1
CCOC(=O)CSc1nc2sc3c(c2c(=O)n1C1CCCCC1)CCN(C)C3	.	-5.6	.	7.8	.	.
COc1cccc(C(C(=O)NC(C)(C)C)N(C(=O)CCC(=O)Nc2cc(C)on2)C2CC2)c1OC (stereo not drawn)	1	-14.6	1.1	15.6	-4.8	1
Cn1c(=O)c2c(nc(SCCN3CCOCC3)n2Cc2cccc3ccccc23)n(C)c1=O	0.9	7.7	26.7	-8.2	12.1	0.7
CCOC(=O)CSc1nc2cc(C(=O)NCC3CCCO3)ccc2c(=O)n1Cc1ccco1 (stereo not drawn)	0.7	2.8	72.1*	-3.0	25.6	0.3
O=c1c(C(c2ccccc2)c2c(O)sc3ccccc3c2=O)c(O)sc2ccccc12	1	6.5	94.9*	-7.3	1.3	0.1
COc1ccc(C(=O)Cc2cc(OC)c(OC)cc2[N+](=O)[O-])c(OC)c1	0.9	11.4	-37.6	-8.0	14.1	1.4
Cc1nc2ccccc2n1/N=C/c1cccnc1	1	-9.7	14.2	10.1	3.0	0.9
Cn1c(NCCCO)nc2c1c(=O)n(Cc1ccccc1F)c(=O)n2C	1.1	1.2	0.5	1.3	-12.0	1
O=C(c1c[nH]c(C(=O)C(Cl)(Cl)Cl)c1)c1ccccc1Cl	0.6	-3.3	72.5*	5.3	40.9	0.3
COc1nc(OC)nc(N2CCC(C(=O)NCc3ccc(F)cc3)CC2)n1	1.1	-2.9	-45.5	4.5	-5.4	1.5
COc1ccc(-c2nc(SC)n(S(=O)(=O)c3ccccc3)n2)cc1	0.3	-5.8	62.0*	5.9	69.3*	0.4
CCCn1nnnc1SCC(=O)c1ccc2c(c1)OCCO2	0.4	7.7	37.1	-4.8	64.7*	0.6
Cc1nc2scc(-c3cccs3)c2c(=O)n1-n1cccc1	0.5	.	58.4*	.	52.7*	0.4
CC(Sc1nc(NCc2ccccc2)nc(N2CCOCC2)n1)C(=O)Nc1ccccc1 (stereo not drawn)	0.8	-2.3	80.5*	5.2	24.1	0.2
CCOc1ccc(S(=O)(=O)N2CCN(C(=O)c3sccc3C)CC2)cc1	0.3	7.8	31.6	-5.5	74.1*	0.7

Source: PubChem BioAssay (several laboratories)
